Bioassay records as filed in PubChem.
An excerpt weighted towards active compounds, which were near 16% of everything screened.
DT40 TDP1 CPT: qHTS for Inhibitors of human tyrosyl-DNA phosphodiesterase 1 (TDP1): qHTS in cells in presence of CPT. Potency, µM (top dose mostly 46.2 µM), for inactives: at the top dose activity change, negative = growth inhibition, usual class: inhibitors. chicken DT40 Tdp1-/-;hTDP1 cells + 20 nM CPT, ATP luminescence, 48 h. AID 686979, 2013. 420,000 compounds, 12% hits; further: potency means the concentration at half of the fitted maximal effect; on the % scale 0 is the no-effect control and ±100 the full control effect; nearly all actives have a fitted effect of over 55% in size
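Cell growth measured by CellTiter-Glo luminescence after a minimum 48 h, 37 C compound exposure with 20 nM CPT in Tdp1-knockout DT40 cells stably expressing hTDP1, seeded 400/well; qHTS titration format.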
TDP1 block: qHTS Assay for Inhibitors of Tyrosyl-DNA Phosphodiesterase (TDP1); Tyrosyl-DNA phosphodiesterase 1 (Homo sapiens), Q9NUW8; recombinant TDP1, AlphaScreen DNA substrate cleavage; Potency, µM (doses to about 130 µM), for inactives: at the top dose activity change, negative = inhibition, hits mostly inhibitors; 350,000 compounds, 0.28% hits; AID 485290, 2010; further: potency means the concentration at half of the fitted maximal effect; on the % scale 0 is the no-effect control and ±100 the full control effect; nearly all actives have a fitted effect of over 40% in size
Target sequence (Q9NUW8 whole entry, looked up): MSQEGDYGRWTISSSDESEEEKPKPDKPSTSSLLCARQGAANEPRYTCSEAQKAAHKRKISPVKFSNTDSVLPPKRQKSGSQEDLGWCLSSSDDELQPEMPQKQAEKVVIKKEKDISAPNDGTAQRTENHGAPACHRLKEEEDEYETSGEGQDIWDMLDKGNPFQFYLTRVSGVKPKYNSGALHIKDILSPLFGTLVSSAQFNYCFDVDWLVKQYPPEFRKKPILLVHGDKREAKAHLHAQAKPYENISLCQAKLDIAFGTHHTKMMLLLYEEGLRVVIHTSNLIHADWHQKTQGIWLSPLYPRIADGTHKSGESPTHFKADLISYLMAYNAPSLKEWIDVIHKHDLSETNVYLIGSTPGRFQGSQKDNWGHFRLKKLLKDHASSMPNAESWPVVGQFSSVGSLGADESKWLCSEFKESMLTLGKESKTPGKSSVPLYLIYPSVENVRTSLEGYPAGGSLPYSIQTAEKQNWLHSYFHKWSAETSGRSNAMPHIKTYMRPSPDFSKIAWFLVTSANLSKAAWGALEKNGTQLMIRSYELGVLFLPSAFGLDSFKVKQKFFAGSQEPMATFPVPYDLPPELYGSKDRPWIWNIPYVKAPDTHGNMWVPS
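AlphaScreen read-out: signal falls as enzyme removes the 3' tyrosine-FITC from a 5'-biotinylated DNA oligo (15 nM, 5 min, RT). Enzyme was E. coli-made recombinant Tdp1 at 1 nM, exposed to compound for 15 min beforehand; beads 10 ug/ml, 10 min.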
miR-21 reporter: qHTS Assay for Modulators of miRNAs and/orActivators of miR-21 | HeLa miR-21 FLuc reporter, luciferase, 48 h | 340,000 tested, under 10 active | Potency, µM (highest dose often 38.3 µM), for inactives: top-dose activity change, positive = activation, most hits filed as activators | AID 2288, 2010;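 further: % of control where 0% means no effect; miR-21 action dims this reporter so a rising signal means less miR-21 action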
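Luminescence from a firefly luciferase reporter carrying a miR-21 binding site downstream, stably expressed under a CMV promoter in HeLa cells that make miR-21 endogenously, reports miRNA modulation after 48 h compound exposure up to approximately 40uM final.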
uPA generation: qHTS for Inhibitors of Cell Surface uPA Generation. cell surface uPA generation assay, qHTS. Potency, µM (top dose mostly 38.3 µM), for the others: top-dose activity change, negative = inhibition, hits mostly inhibitors. 330,000 compounds, 0.31% hits; active means well fitted inhibition curve with a large enough effect; inconclusive means small, poorly fitted or top-dose-only effect; inactive means no such curve, though single readings can be large or run the other way; tested in mouse RAW 264.7 cells; further: potency means the concentration at half of the fitted maximal effect; on the % scale 0 is the no-effect control and ±100 the full control effect; nearly all actives have a fitted effect of over 55% in size
TDP1 cell noCPT: qHTS for Inhibitors of human tyrosyl-DNA phosphodiesterase 1 (TDP1): qHTS in cells in absence of CPT | 420,000 compounds, 15% hits | DT40 Tdp1-/- hTDP1 cells, no CPT, ATP luminescence, 48 h | Potency, µM (highest dose often 46.2 µM), for the others: at the top dose activity change, negative = growth inhibition, most hits filed as inhibitors; further: potency means the concentration at half of the fitted maximal effect; on the % scale 0 is the no-effect control and ±100 the full control effect; nearly all actives have a fitted effect of over 55% in size
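Camptothecin absent (DMSO only). Human TDP1-complemented DT40 knockout cells, 400 cells/well, 37 °C for minimum 48 hr; ATP measured via CellTiter-Glo, 30 min dark incubation, luminescence.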
* hit, by the source's call. Unless noted, the call rests on the fitted dose curve; in most records, active means well fitted curve in the direction sought with a large enough effect; inconclusive means small, poorly fitted or top-dose-only effect, or another doubt; inactive means no such curve, though single readings can be large; an effect the other way counts as inactive or inconclusive.

How did COc1cc(C(c2c(C)[nH][nH]c2=O)c2c(C)[nH][nH]c2=O)ccc1OC(=O)c1cccc(C)c1 do in these assays?
DT40 TDP1 CPT: inconclusive; TDP1 block: 4%; miR-21 reporter: 1%; TDP1 cell noCPT: inconclusive

Results for Cc1ccc(NC(=O)c2ccncc2)cc1[N+](=O)[O-] ?
DT40 TDP1 CPT: -4%; TDP1 block: 1%; miR-21 reporter: -15%; uPA generation: -3%; TDP1 cell noCPT: -28%

What do the screens show for `Cc1cccc(NC(=O)c2sc3nc4c(cc3c2N)CN(Cc2ccccc2)CC4)c1`?
DT40 TDP1 CPT: 15µM*; TDP1 block: -2%; miR-21 reporter: 3%; TDP1 cell noCPT: 18µM*

Results for COc1cc(/C=C/C(=O)OCN2C(=O)c3ccccc3C2=O)ccc1OC(F)F ?
DT40 TDP1 CPT: -18%; TDP1 block: 4%; miR-21 reporter: -2%; uPA generation: -5%; TDP1 cell noCPT: 2%

How did CCCS(=O)(=O)NC(=O)C1(C)CCN(C(=O)c2c(F)ccc(C)c2F)C1 (configuration not stated) do in these assays?
DT40 TDP1 CPT: 3%; TDP1 cell noCPT: 5%

What do the screens show for `Cc1nn(C)c(C)c1CN(C)S(=O)(=O)c1ccc(F)cc1`?
DT40 TDP1 CPT: inconclusive; TDP1 block: 1%; miR-21 reporter: 1%; uPA generation: 0%; TDP1 cell noCPT: 21µM*

How did CC(C)c1ccc(/C=C/C2=NNC(=O)CC2)cc1 do in these assays?
DT40 TDP1 CPT: 18µM*; TDP1 block: 1%; miR-21 reporter: 3%; uPA generation: -9%; TDP1 cell noCPT: 12µM*

What do the screens show for `Cc1cc(Cl)ccc1NC(=O)CCC(=O)N/N=C/c1cc([N+](=O)[O-])ccc1O`?
DT40 TDP1 CPT: 6.5µM*; TDP1 block: 2%; miR-21 reporter: 0%; uPA generation: 4%; TDP1 cell noCPT: 8.2µM*

Results for O=C1CCCN1CCC1CCCCN1Cc1nc(COc2ccccc2)no1 (configuration not stated) ?
DT40 TDP1 CPT: -8%; TDP1 block: 3%; miR-21 reporter: 1%; uPA generation: -2%; TDP1 cell noCPT: -7%

What do the screens show for `Cc1ccc2cccc(OCCOCCOc3ccccc3Br)c2n1`?
DT40 TDP1 CPT: inconclusive; TDP1 block: -7%; miR-21 reporter: -6%; uPA generation: 1%; TDP1 cell noCPT: 21µM*

What do the screens show for `COC(=O)c1ccsc1NC(=O)CCS(=O)(=O)c1ccc(Cl)cc1`?
DT40 TDP1 CPT: inconclusive; uPA generation: inconclusive; TDP1 cell noCPT: 18µM*

How did O=C(NCc1ccc(F)cc1)C1CCCN(c2ncnc3onc(-c4ccc(F)cc4)c23)C1 (configuration not stated) do in these assays?
DT40 TDP1 CPT: 21µM*; TDP1 block: 2%; miR-21 reporter: 2%; TDP1 cell noCPT: 16µM*

Results for CCN(CC)S(=O)(=O)c1cccc(NC2=NCC(C)S2)c1 (configuration not stated) ?
DT40 TDP1 CPT: -23%; TDP1 block: -3%; miR-21 reporter: -14%; uPA generation: -3%; TDP1 cell noCPT: -3%

Results for O=C(CCl)Nc1c2c(nn1-c1ccccc1)CSC2 ?
DT40 TDP1 CPT: 21µM*; TDP1 block: 1%; miR-21 reporter: inconclusive; uPA generation: -2%; TDP1 cell noCPT: 15µM*

How did Cc1ccc(-n2c(C)cc(/C([O-])=C(/C(=S)Nc3ccc(F)c(Cl)c3)[n+]3ccccc3)c2C)cc1 do in these assays?
DT40 TDP1 CPT: 23µM*; TDP1 block: 10%; miR-21 reporter: -12%; uPA generation: 3%; TDP1 cell noCPT: 23µM*

How did CCCCCCC(O)(c1ccccc1)C(CN1CCOCC1)c1ccccc1 (configuration not stated) do in these assays?
DT40 TDP1 CPT: 18µM*; miR-21 reporter: 17%; uPA generation: 1%; TDP1 cell noCPT: 23µM*

Results for O=C(Nc1ccccc1)C1=C[C@H](c2ccc(Br)cc2)C[C@H](OCc2ccc(CO)cc2)O1 ?
DT40 TDP1 CPT: 29µM*; TDP1 block: 5%; miR-21 reporter: -30%; uPA generation: 1%; TDP1 cell noCPT: inconclusive

How did CCOC(=O)c1ccccc1NC(=O)Cc1c(C(=O)O)n(C)c2ccccc12 do in these assays?
DT40 TDP1 CPT: -2%; miR-21 reporter: -14%; uPA generation: -2%; TDP1 cell noCPT: -1%

How did COCCCNCCOCCOc1ccc(C)cc1[N+](=O)[O-] do in these assays?
DT40 TDP1 CPT: -6%; TDP1 block: -8%; miR-21 reporter: -6%; uPA generation: 2%; TDP1 cell noCPT: -18%

How did O=c1c2ccc(F)cc2sn1-c1ccccc1 do in these assays?
DT40 TDP1 CPT: 2.6µM*; TDP1 cell noCPT: 2.9µM*

Results for CC(C)c1csc(CN2CCN(Cc3ccc(F)cc3)C(CCO)C2)n1 (configuration not stated) ?
DT40 TDP1 CPT: -1%; TDP1 block: 6%; miR-21 reporter: 0%; uPA generation: 3%; TDP1 cell noCPT: -29%

Results for Nc1c(C(=O)NCCN2CCOCC2)c2nc3ccccc3nc2n1-c1ccccc1 ?
DT40 TDP1 CPT: inconclusive; TDP1 block: 3%; miR-21 reporter: 19%; uPA generation: -6%; TDP1 cell noCPT: 16µM*

Results for O=C(N/N=C/c1ccc(O)c(O)c1)c1ccc(CSc2cccc3cccnc23)cc1 ?
DT40 TDP1 CPT: inconclusive; TDP1 block: 7%; miR-21 reporter: -13%; uPA generation: -9%; TDP1 cell noCPT: 8.2µM*

Results for CCn1c(SCC(=O)Nc2ccc(N3CCOCC3)c(Cl)c2)nnc1-c1ccc(N)cc1 ?
DT40 TDP1 CPT: -2%; TDP1 block: 2%; miR-21 reporter: -3%; uPA generation: 0%; TDP1 cell noCPT: inconclusive

What do the screens show for `CC1(C)CC(=O)C=C(NCCN2CCN(C(=S)Nc3ccc(F)cc3)CC2)C1`?
DT40 TDP1 CPT: 1%; TDP1 block: -3%; miR-21 reporter: 0%; uPA generation: 2%; TDP1 cell noCPT: -8%

What do the screens show for `CNC(=S)N(Cc1ccc(OC)cc1)Cc1cc2cccc(C)c2[nH]c1=O`?
DT40 TDP1 CPT: 18µM*; TDP1 block: -5%; miR-21 reporter: 3%; uPA generation: 4%; TDP1 cell noCPT: 21µM*

Results for Cc1nn(C)c(C)c1C(C)NC(=O)c1cc(COc2cncc(Cl)c2)on1 (configuration not stated) ?
DT40 TDP1 CPT: -14%; TDP1 block: 2%; miR-21 reporter: 0%; uPA generation: 11%; TDP1 cell noCPT: -10%

What do the screens show for `O=C(Nc1ccc(N2CCCC2)c(Cl)c1)c1ccc([N+](=O)[O-])o1`?
DT40 TDP1 CPT: 8.2µM*; TDP1 block: 8%; miR-21 reporter: -31%; uPA generation: -4%; TDP1 cell noCPT: 18µM*

How did CCS(=O)(=O)Nc1cc(-c2nc3cccnc3s2)ccc1C do in these assays?
DT40 TDP1 CPT: inconclusive; TDP1 block: 5%; miR-21 reporter: -35%; uPA generation: -29%; TDP1 cell noCPT: 26µM*
